Results with a measured potency or affinity are listed apart.
The compounds below were run against HMG-CoA reductase [Enterococcus faecalis] (UniProt Q9FD70) (assay: inhibitors of E. faecalis class II HMGR, confirmation, biochemical, Enterococcus faecalis (AID 1233;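 note: 0% = full reaction carrier wells and 100% = background wells lacking mevalonate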)). Details: purified E. faecalis HMGR, NADPH absorbance 340 nm kinetics; series mostly up to 100 µM; inhibition: at the top concentration.

inhibition, inactive:
Cc1ccc(NC(=O)C(=O)NCc2ccc(/C=N/NC(=O)c3c(C)nc4cc(C)ccn34)o2)cc1 -1.84%, O=C1c2ccccc2NC(c2ccc(Cl)cc2Cl)N1O (stereo not given) -1.95%, Cc1ccc(OCC(O)CN2C(=O)NC(C)(C)C2=O)cc1 (stereo not given) -9.46%, Cc1ccc(NS(=O)(=O)c2ccc(NC(=O)[C@@H]3CCCC[C@@H]3C(=O)O)cc2)c(C)c1 -4.04%, CCC(=O)Nc1ccc2c(c1)nc(CN1CCCCC1)n2C -3.15%, CCn1c(C)nc2cc(S(=O)(=O)C(F)(F)C(F)C(F)(F)F)ccc21 (stereo not given) -0.73%, Cc1cnc(NC(=O)c2cc3ccccc3o2)s1 -5.9%, Clc1cccc(CN2CCC(Cc3ccccc3)CC2)c1 -2.19%, Cc1nnc(SCc2c(Cl)cccc2Cl)n(N)c1=O -3.37%, Cc1cc(C(=O)N/N=C2\CCCC(=O)C2)c(C)n1-c1ccccc1 -0.06%, COc1cc(OC)cc(C(=O)N[C@H](C(=O)OCn2nnc3ccccc3c2=O)C(C)C)c1 11.6%, CC1CCN(c2cc(N)c(Cl)cc2[N+](=O)[O-])CC1 -3.93%, CC1=C(C)C(=O)C(N2CCOCC2)=CC1=O -4.26%, COc1ccc(N2CCN(C(=O)C3CCC(Cn4c(=S)[nH]c5ccccc5c4=O)CC3)CC2)cc1 (stereo not given) -4.08%, Cc1nn(Cc2ccc(Cl)cc2)c(Cl)c1/C=N/NC(=O)CNc1ccccc1F -2.81%, COc1ccc(NC(=O)C2=C(C)NC(=O)NC2c2cccc(OC)c2OC)c(OC)c1 (stereo not given) -5.97%, COC1(OC)N=C(NC(=O)Nc2ccccc2)C2(C#N)C(c3ccccc3)C12C#N (stereo not given) -1.26%, Cc1cc(C)c2c(=O)[nH]c(SCC(=O)N(C)C)nc2n1 -3.15%, Cc1ccc(/C=C/S(=O)(=O)NCC(=O)O)cc1 0.69%, COc1cc2c(cc1OC)CN(C(C)C(=O)N1CCc3ccccc31)CC2 (stereo not given) -8.07%
